Assay outcomes as filed in PubChem BioAssay.
Tau fibril ThT: blocks human tau fibril formation measured by thioflavin T; 2.1% of 270,000 active; recombinant tau K18 P301L, heparin-induced fibrillization, ThT fluorescence; Potency, µM (highest dose often 57.4 µM), hits mostly inhibitors; P10636; further: nearly all actives have a fitted effect of over 55% in size
Target sequence (P10636 561-689 P618L limits assumed): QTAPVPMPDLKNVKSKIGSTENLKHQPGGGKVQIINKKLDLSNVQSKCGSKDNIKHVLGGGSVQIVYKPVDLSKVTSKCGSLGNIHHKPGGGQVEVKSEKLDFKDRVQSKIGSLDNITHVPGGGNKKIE
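K18 P301L tau (15 uM + 0.24 uM Alexa 594-tagged), heparin 20 uM, NaOAc pH 7, 6 h 37 C; ThT 30 uM, 1 h RT, ex 450/em 510 nm.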
FBPA coupling cs: inhibits coupling enzyme system, counter-screen for aldolase hits. coupling enzyme system counterscreen, AmpLite Red fluorescence. activity change, negative = inhibition, % at 58.2 µM, hits read low. 0.67% of 290,000 active. AID 2472; in the data active means activity change below about -30%
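Counterscreen of the coupled detection system alone, without aldolase: glyceraldehyde-3-phosphate coupling enzymes plus AmpLite Red readout. Compounds at 57.5 uM final, 10 min RT preincubation, 20 min RT reaction, fluorescence 525/598 nm.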
Tau fibril FP: blocks human tau fibril formation measured by polarization; K18 P301L tau heparin fibrillization, Alexa594 FP, 6 h; 0.39% of 280,000 active; Potency, µM (top dose mostly 57.7 µM), actives largely listed as inhibitors; P10636; AID 1468; further: nearly all actives have a fitted effect of over 55% in size
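Read-out: fluorescence polarization of Alexa 594-labeled tau (0.24 uM), 555 nm excitation, 632 nm emission. Mixtures held 15 uM unlabeled K18 P301L, compound and 20 uM heparin, pH 7 acetate buffer, incubated 6 hr at 37 C.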
Tau fluor cs: counter-screen for tau fibril formation inhibitors; Potency, µM (highest dose often 57.7 µM); tau K18 P301L Alexa594 fluorescence, heparin fibrillization; AID 1463; 0.93% of 280,000 active; further: nearly all actives have a fitted effect of over 55% in size
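Human tau K18 P301L (15 uM unlabeled, 0.24 uM Alexa 594-labeled) in 100 mM sodium acetate pH 7 with 20 uM heparin, 6 hr at 37 C. ThT 30 uM added, 1 hr ambient; Alexa 594 FP and total fluorescence read at 555/632 nm.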
Hits are given with their value; 0 = inactive; ? = inconclusive; - = no result shown; [ ] = dose if it differs, or a comment. Shown are actives, neighbours in structure and some others; about 2.7% of the full set was active somewhere. Unless noted, the call rests on the fitted dose curve; in most records, active means well fitted curve in the direction sought with a large enough effect; inconclusive means small, poorly fitted or top-dose-only effect, or another doubt; inactive means no such curve, though single readings can be large; an effect the other way counts as inactive or inconclusive.

SMILES	Tau fibril ThT	FBPA coupling cs	Tau fibril FP	Tau fluor cs
COC(=O)c1cc(NC(=S)Nc2cc(Cl)cc(Cl)c2)cc(C(=O)OC)c1	0	0	31.6µM	?
Cc1cccc(CSc2ncc(Cl)c(C(=O)Nc3sc4c(c3C(N)=O)CCCC4)n2)c1	?	-	0	0
O=C1/C(=C\c2ccco2)SC(=S)N1C1CCCCC1	-	0	-	-
CCCn1c(O)c(/C=C2\C=NN=C2c2ccccc2)sc1=S	0	0	18µM	?
O=c1[nH][nH]c(=S)n1C1CCCCC1	31.6µM	-38.8	?	0
O=[N+]([O-])c1cc(Cl)cc(/C=N/Nc2nc3ccccc3s2)c1O	11µM	0	0	25µM[quencher]
CC(C)C[C@H](NC(=O)CNC(=O)[C@H](CCC(N)=O)NC(=O)[C@H](CC(C)C)NC(=O)[C@H](CC(C)C)NC(=O)[C@H](CCCNC(=N)N)NC(=O)[C@H](CCC(N)=O)NC(=O)[C@H](CC(C)C)NC(=O)[C@H](CCCNC(=N)N)NC(=O)[C@H](C)NC(=O)CNC(=O)[C@H](CCC(=O)O)NC(=O)[C@H](CCCNC(=N)N)NC(=O)[C@H](CC(C)C)NC(=O)[C@H](CCCNC(=N)N)NC(=O)[C@H](CO)NC(=O)[C@H](CC(C)C)NC(=O)[C@H](CCC(=O)O)NC(=O)[C@H](CO)NC(=O)[C@@H](NC(=O)[C@H](Cc1ccccc1)NC(=O)[C@@H](NC(=O)CNC(=O)[C@H](CC(=O)O)NC(=O)[C@H](CO)NC(=O)[C@@H](N)Cc1cnc[nH]1)[C@@H](C)O)[C@@H](C)O)C(=O)N[C@H](C(N)=O)C(C)C	-	0	-	-
Cc1cc(Br)ccc1NC(=O)c1cc2c(s1)-c1ccccc1SC2	0	-	?	0
CCCCC(=O)Nc1sc2c(c1C(=O)OCC)CCC(C=O)=C2Cl	25µM	0	0	0
Oc1oc(-c2ccccc2)nc1C=Nc1ccccc1	?	0	0	0
N#Cc1c(-n2ncnc2-c2cccc(Cl)c2)sc2c1CCCCC2	?	-	0	0
O=C(/C=C/c1ccncc1)c1ccc2c(c1)OCCO2	?	0	0	0
CC1CN(C2=Nc3cccc4cccc2c34)CC(C)O1 (configuration not stated)	0	-46	0	0
Cc1ccc(C)c(N=Nc2nc3ccccc3n2C)c1	5.62µM	0	0	?
CCOC(=O)c1c(C)[nH]c(CCC(=O)NCc2ccc(OC)c(OC)c2)c1C	0	-	0	0
Cc1cc(C(=O)N/N=C/c2cc([N+](=O)[O-])ccc2O)c2ccccc2n1	?	0	0	0
O=C(Nc1ccc(Oc2ccc(NC(=O)Nc3ccc([N+](=O)[O-])cc3)cc2)cc1)Nc1ccc([N+](=O)[O-])cc1	6.31µM	0	25.1µM	4.47µM[quencher]
COc1ccc(Cl)cc1C(=O)Nc1ccc2nc(Nc3cccc(Cl)c3)cc(C)c2c1	?	-	0	15.8µM[quencher]
CCOC(OCC)c1cn(Cc2ccc3c(c2)C(=O)c2ccccc2C3=O)nn1	-	0	-	-
Cc1cc(C=C2C(=O)c3ccccc3C2=O)c(C)n1-c1cccc(C(=O)O)c1	16µM	0	0	0
O=C1/C(=C\c2cccs2)N=C(c2cccs2)N1Nc1ccccc1	10µM	0	0	?
C/C=C\C=C/C(=O)Nc1cccc(C2=NOC3(C2)C[C@@H](C(N)=O)N(C(=O)/C=C/CC)C3)c1 (some centres not stated)	0	0	0	0
CCN(CC)C(C)CN1c2ccccc2Sc2ccccc21 (configuration not stated)	?	0	0	20µM[quencher]
O=C(Nc1ccc(OC(F)(F)F)cc1)Nc1cccnc1	0	0	0	0
Cc1[nH]n(-c2ncc(-c3ccccc3)s2)c(=O)c1C(c1ccc(Cl)cc1)C(C#N)C#N (configuration not stated)	14µM	0	?	?
SMILES	Tau fibril ThT	FBPA coupling cs	Tau fibril FP	Tau fluor cs
COc1ccc(-c2nc(-c3ccccc3)c(-c3cccs3)[nH]2)cc1OC	?	0	?	14.1µM[quencher]
O=C(c1ccc(CSc2nc3ccncc3n2Cc2ccccc2F)cc1)N1CCCCCC1	0	-	0	0
O=C1/C(=C/c2cccs2)SC(=S)N1c1cccc(O)c1	20µM	0	0	20µM[quencher]
COc1ccc(Cl)cc1NC(=O)c1c(NCc2cccnc2)sc2c1CCCC2	17.8µM	-	0	?
Cc1nc2nc(C(F)(F)F)[nH]n2c(=O)c1Cc1ccccc1	0	-	0	0
Cc1cccc(NC(=S)N=Nc2c(O)n(CN3CCOCC3)c3ccccc23)c1C	?	0	0	11µM[quencher]
COc1cccc2c1NC(C(=O)O)C1CC=CC21 (configuration not stated)	15.8µM	0	?	?
N#Cc1ccccc1NC(=O)C(=O)NCC(c1cccnc1)N1CCc2ccccc2C1 (configuration not stated)	?	-	0	0
Cc1ccc(N=Cc2nc(-c3ccc(C)cc3)oc2O)cc1	?	0	0	0
CC(C)(C)c1ccc(NC(=O)COC(=O)c2ccc(NS(=O)(=O)c3ccc(F)c(F)c3)cc2)cc1	0	0	28.2µM	?
CC[C@H]1C(c2ccccc2)=NN(c2ccccc2)[C@@H]1CO	0	0	?	?
NNC(=O)CN1C(c2ccccc2Br)=Nc2ccc(Br)cc2C1c1ccccc1 (configuration not stated)	0	-37.8	0	0
O=c1[nH]n2c(=O)c3c([nH]c2c1N=Nc1cccc(Cl)c1)CCC3	0	0	0	0
CCOC(=O)C1=C(C)N=c2s/c(=C\c3ccncc3)c(=O)n2C1c1ccc2c(c1)OCO2 (configuration not stated)	25.1µM	0	?	?
Clc1ccc2nc(-c3ccc(Br)o3)c(Nc3ccc4c(c3)OCCO4)n2c1	0	-	0	?
Cc1ccc(N/N=C(\C#N)C(=O)c2ccsc2)cc1	14.1µM	0	0	?
CSc1nc(N)c2ncn([C@H]3O[C@H](COP(=O)(O)OP(=O)(O)OP(=O)(O)O)[C@@H](O)[C@@H]3O)c2n1	0	0	0	0
COCCCNC(=O)c1cccn2c(=O)c3cc4ccccc4cc3nc12	14µM	0	0	0
COc1cccc2c1C(=O)c1c(O)c3c(c(O)c1C2=O)C[C@@](O)(C(=O)CO)C[C@@H]3OC1C[C@@H](N)[C@H](O)[C@H](C)O1 (some centres not stated)	5.01µM	0	25.1µM	0
N#CCCn1c(=O)c(-c2ccc(Cl)cc2)nc2cnc(N3CCNCC3)nc21	-	0	-	-
CCOC(=O)c1ccc(NC(=O)NNS(=O)(=O)c2cc(OC)ccc2OC)cc1	-	0	-	-
COc1ccc(-c2nnc(SCC(=O)Nc3ccc4c(c3)OCCO4)n2N)cc1OC	?	0	0	0
CCOC(=O)COc1ccc(F)cc1C(=O)c1ccn2nc(-c3ccc(Cl)cc3)cc2n1	0	-	0	0
Cc1ccc(-c2onc3ccc(C=O)cc23)cc1	25.1µM	0	?	?
COc1cccc(C(=O)NCC2OCCc3ccccc32)c1 (configuration not stated)	0	-	0	0
SMILES	Tau fibril ThT	FBPA coupling cs	Tau fibril FP	Tau fluor cs
Cc1cc(C)c(O)c(-c2cc(C(=O)Nc3ccc(S(=O)(=O)N4CCOCC4)cc3)[nH]n2)c1	0	0	?	14.1µM[quencher]
COc1ccc(N2CCN(C(=O)CSc3nc4[nH]ncc4c(=O)n3-c3cccc4ccccc34)CC2)cc1	?	0	0	?
Cc1cc2c(NC(=O)Nc3ccc(F)cc3)cccc2nn1	?	-31	?	0
CC(C)(C)OC(=O)[C@H](Cc1ccccc1)NC(=O)c1nc[nH]c1C(=O)N[C@@H](Cc1ccccc1)C(=O)OC(C)(C)C	0	0	?	0
O=C(NCc1ccco1)c1cccn2c(=O)c3cc4ccccc4cc3nc12	2.8µM	-31	0	0
COC(=O)c1c(O)c2ccccc2[nH]c1=O	0	0	0	0
COc1ccc(N2C(=O)CS(=O)(=O)C23C(=O)N(Cc2ccc(F)cc2)c2ccc(C)cc23)cc1 (configuration not stated)	0	-	0	0
CC(=O)Nc1ccc(NS(=O)(=O)c2c(Cl)cccc2Cl)cc1	0	0	0	0
O=C(Nc1ncc([N+](=O)[O-])s1)c1ccc2c(c1)OCO2	-	-32	-	-
